# From PubChem BioAssay
# APP 5UTR inh – inhibitors of APP translation via 5'UTR reporter, primary screen, APP 5'UTR luciferase, SH-SY5Y cells; SH-SY5Y APP 5'UTR-luciferase reporter, luminescence; inhibition, % at 2 µM; actives 0.82% (n = 190,000); AID 1285, 2008;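 active = inhibition above a set limit, derived from the sample mean plus 3 SD, cut at about 45% in these data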
# BaF3 parental – parental Ba/F3 cell viability inhibition, counter-screen for JAK2V617F inhibitor project, murine pro-B, CellTiter-Glo luminescence. inhibition, % at 5.6 µM. actives 1.1% (n = 220,000). CellTiter-Glo ATP luminescence;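 active = inhibition above a per-campaign cutoff, the mean inhibition of all tested compounds plus 3 SD, cut at about 27% in these data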;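 note: 0% = DMSO wells and 100% = JAK Inhibitor I control wells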
# KLF5 inh – KLF5 expression inhibitors, primary screen, DLD-1 cells, luminescence. DLD-1 KLF5 promoter-luciferase reporter. inhibition, % at 5 µM. actives 0.23% (n = 290,000). AID 1700, 2009;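 active = inhibition above a per-plate limit of that plate's mean compound inhibition plus 3 SD, cut at about 60% in these data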;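 note: 0% = DMSO wells and 100% = LY294002 at 200 µM; higher means less KLF5 promoter-driven luciferase light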
# aSyn UTR inh – MLPCN primary screen, SNCA 5' untranslated region; inhibition, % (tested at 7.5 µM); AID 1813, 2009; actives 0.82% (n = 300,000); alpha-synuclein 5'UTR reporter, inhibitor activity; in the data active = inhibition above about 60%;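 note: H4 neuroglioblastoma cells stably carrying SNCA 5'UTR luciferase fusion; 0% = DMSO wells and 100% = positive control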
# Ba/F3 V617F tox – reduced viability of JAK2V617F-dependent Ba/F3 cells, primary screen, JAK2V617F inhibitor project, cell-based, Ba/F3 EpoR-JAK2V617F, luminescence; ATP luminescence; inhibition, % at 5.6 µM; actives 1.1% (n = 220,000);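 active = inhibition above the campaign mean plus 3 SD over all tested compounds, cut at about 24% in these data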;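 note: cytokine-independent growth of Ba/F3 cells driven by EpoR plus mutant JAK2; 0% = DMSO-treated cells and 100% = JAK inhibitor I control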
# IEC-6 cytotox – cytotoxicity in IEC-6 intestinal epithelial cells, primary screen, cytotoxicity control for KLF5 inhibitor project, cell-based, luminescence; IEC-6 cytotoxicity, luminescence viability; actives 0.78% (n = 290,000); inhibition, % at 5 µM; in the data active = inhibition above about 22%;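 note: 0% = plate median of test compound wells and 100% = cytotoxic reference compound wells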
# * marks the source's active call; other numbers are inactive results; · = no result given. Rows were chosen to be rich in hits. Some 2.2% of all compounds tested hit in one or more screens of this group.
SMILES,APP 5UTR inh,BaF3 parental,KLF5 inh,aSyn UTR inh,Ba/F3 V617F tox,IEC-6 cytotox
CCn1c2ccccc2c2cc(NC(=O)CSc3nnc(-c4ccccc4)o3)ccc21,57.6*,1.1,-28.0,-155.4,-2.5,8.6
O=C(NCC1CCN(C(=O)c2c(F)c(F)c(F)c(F)c2F)CC1)c1c(F)c(F)c(F)c(F)c1F,·,·,-12.4,5.1,·,-4.4
Cc1ccc(Nc2c(-c3ccccn3)nc3ccc(C)cn23)cc1,60.0*,1.6,6.1,35.6,4.5,-1.4
O=C1CCC2S/C(=C/Nc3ccc(C(F)(F)F)cc3)C(=O)N12 (centres undefined),71.9*,7.2,40.2,99.4*,-1.7,6.6
Cc1c(CCC(=O)N2CCC(C(=O)O)(c3ccccc3)CC2)c(=O)oc2cc3oc4c(c3cc12)CCCC4,·,·,-36.8,67.5*,·,3.2
Cc1ccc(-n2c(C)cc(/C=c3/sc4nc5ccccc5n4c3=O)c2C)cc1,27.3,3.8,-16.4,66.7*,-1.5,4.5
CCn1c2ccccc2c2cc(NC(=O)CSc3nnc(-c4cccc(F)c4)o3)ccc21,46.8*,-1.4,-22.4,-67.9,-1.5,10.3
c1ccc(CNc2nc(NCc3ccccc3)c3ccccc3n2)cc1,·,2.8,0.6,105.8*,7.8,2.1
COc1ccc2ccccc2c1/C=N/NC(=O)c1cccc(Br)c1,-5.2,4.5,11.8,-22.0,2.0,6.8
CC1=C/C(=N\OS(=O)(=O)c2ccccc2)C(C(C)C)=CC1=O,95.7*,77.9*,11.4,·,86.3*,-4.4
CCNC(=S)NNC(=O)c1ccccn1,9.6,5.7,1.9,4.8,2.5,-11.0
Oc1c(N=Nc2ccccn2)ccc2ccccc12,82.2*,4.5,8.8,73.7*,12.3,12.3
COc1ccc(/C=C2\Cc3ccccc3C2=O)cc1OC,·,-3.2,-7.1,-39.2,2.1,7.0
O=C(N/N=C/c1c(O)ccc2ccccc12)c1cccc(C(F)(F)F)c1,79.3*,5.5,18.3,110.8*,3.5,9.9
CCC(=O)NC(c1ccccc1OC)c1ccc2cccnc2c1O (centres undefined),88.8*,68.2*,35.4,79.9*,60.7*,19.1
Cn1c(=O)c2cc(S(=O)(=O)Nc3cc(C(=O)O)cc(C(=O)O)c3)ccc2n(C)c1=O,-7.8,5.8,-30.0,-18.4,-1.0,-7.7
C=CCn1c(O)c(C=Nc2ccc(CN3CCCCC3)cc2)c(=O)[nH]c1=S,·,4.8,-5.5,-6.4,-3.8,2.5
CCN1CCN(CCCN(Cc2ccco2)C(=S)Nc2ccc(Cl)c(C)c2)CC1,-8.1,27.9*,-15.6,0.6,37.6*,5.0
O=C(OCc1cccc(Cl)c1)c1cc([N+](=O)[O-])ccc1N1CCOCC1,·,·,·,6.2,·,·
CCc1ccc(C(=O)NNC(=O)CCC2CCCCC2)cc1,·,·,-1.0,3.8,·,-6.4
Cc1coc2c(C)c3oc(=O)c(CCC(=O)N[C@@H](C)C(=O)N[C@@H](Cc4ccccc4)C(=O)O)c(C)c3cc12,·,·,2.9,23.3,·,1.7
OC(CNCCc1ccc(Cl)cc1)COCc1ccco1 (centres undefined),1.0,93.6*,-40.7,-11.0,-0.9,-4.4
C/C(=N/NC(=O)c1ccncc1)c1ccccc1,·,·,-19.4,-25.2,·,-5.3
O=C(OCc1nc2ccccc2s1)C1CCN(S(=O)(=O)c2cccs2)CC1,-29.4,96.2*,-37.0,-43.9,1.5,-1.1
Cc1cc(C)n2nc(C(=O)OCC(=O)c3ccc(F)cc3)nc2n1,·,·,·,-5.9,·,·
COC(C#CCCN(C)C)(c1ccccc1)c1ccccc1,16.2,1.8,-38.9,-12.5,-0.6,1.0
FC(F)(F)c1cc(Oc2ccccc2Cl)nc(-c2ccccn2)n1,-5.0,1.5,2.5,64.2*,-3.7,15.7
O=S(=O)(c1cnc(Cl)c(Cl)c1)N1CCCc2ccccc21,-12.5,2.9,4.8,-34.4,3.6,6.3
CCOC(=O)C1=C(C)C2C3C(=O)N(c4cc(C)ccc4C)C(=O)C3C1(C)C1C(=O)N(c3cc(C)ccc3C)C(=O)C21 (centres undefined),75.3*,10.1,-48.3,-28.4,0.9,1.9
